Results published in PubChem BioAssay (NCI).
Compounds without any hit were thinned out: in the full panel of roughly 83,000, 20% have a hit.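 Interpretation: 100, growth as untreated; towards 0, rising growth inhibition; 0, no net growth; 0 to -100, cell death. Compounds scoring below 10 were considered active.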 Values without a mark were called inactive. Calls of active or inactive are those of the source.

Each molecule was assayed on HL-60(TB) leukemia (assay: NCI-60 one-dose screen, 48 h (100 = growth as untreated, 0 = no growth, -100 = all killed)). Conditions: 10 µM unless noted.

SMILES | growth
COc1ccc(-c2noc(N)c2-c2cc(OC)c3c(c2)OCO3)cc1 | -29.4% (active)
O=C(Nc1ccc(-c2nc3cc4ccccc4cc3[nH]2)cc1)c1cccc(Br)c1 | 42.3%
COc1ccc(-c2c(N)noc2-c2cc(OC)c3c(c2)OCCO3)cc1 | -30.8% (active)
CC(C)NCCCCCNc1cc(O)cc2cccnc12 | -43.6% (active)
CCCCN(CCCC)CCc1c(C)cc(C)c(CCN(CCCC)CCCC)c1O | 7.15% (active)
Cc1cc(N(CCNc2ccnc3cc(Cl)ccc23)Cc2ccco2)nc(Cl)n1 | -61.9% (active)
COc1nccnn1 | 185%
O=C1C=Cc2ccccc2/C1=C/c1nc(-c2ccccc2)oc1O | 101%
Cc1nc2cc(Nc3nc(N4CCOCC4)nc(N4CCN(C)CC4)n3)ccc2n1Cc1ccccc1 | 103%
COc1ccc2c(c1)C(=O)c1c-2c(OCCN2CCCCC2)nc2ccc(OC)cc12 | 17.1%
NC1(c2ccc(-c3nc4ccn5c(=O)[nH]nc5c4cc3-c3ccccc3)cc2)CCC1 | 50.1%
FC(F)(F)c1ccc(-c2cnc(-c3nn[nH]n3)nc2NC2CCCCCC2)cc1 | 31.1% [50 µM]
Cc1nn(-c2ccccc2)c(N2CCOCC2)c1/C=N/N=c1\sc2ccccc2n1C | 67.2%
COc1cc(-c2nc(-c3ccc(-c4nc5ccc(F)cc5[nH]4)cc3)no2)cc(OC)c1OC | 13.4%
O=C(c1cccc(C(=O)c2ccc3c4c(cccc24)C(=O)N(c2ccccc2)C3=O)c1)c1ccc2c3c(cccc13)C(=O)N(c1ccccc1)C2=O | 103%
